The results in this text go back to article PMC5540273 (PLoS ONE, 2017).

The structures appear in SMILES notation.

What all share (settings): concentration: 1 μM, replicates: in singlicate; n = 1
Experiment [1] has as its system CDK4.
Experiment [2] concerns CDK5.
Experiment [3] relates to CDK7.
The subject of experiment [4] is CDK8.
Experiment [5] relates to CDK9.
The subject of experiment [6] is CDKL1.
Experiment [7] concerns CDKL2.
Experiment [8] concerns CDKL3.
Experiment [9] concerns CDKL5.
The subject of experiment [10] is CHEK1.
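Further: KINOMEscan kinase panel screen.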

Consider `O=C(Nc1ccc2c(c1)OCO2)NC1CCN(c2ccnc(Nc3ccc(F)cc3)n2)C1` (centres unmarked) [GSK1379724], for which the “%Inh” value in experiment [1] was found to be 0%; in experiment [2] it was 0%; in experiment [3] it was 0%; in experiment [4], 33%; in [5], 0%; in experiment [6] it was 0%. The “%Inh” value in experiment [7] amounted to 49%; in [8], 0%; in experiment [9] it was 3%; in [10], 0%.
Turning to `Cc1cccc(-c2nc(Nc3cccc(C(N)=O)c3)c3ccccc3n2)n1` [GW876019], the “%Inh” value in [1] is 0%; in experiment [2] it was 0%; in [3], 8%; in experiment [4], 36%; in [5] it was 0%; in experiment [6], 36%. The “%Inh” value in experiment [7] came out at 13%; in [8], 0%; in experiment [9], 1%; in [10], 0%.
As to `Cc1c(Cn2ccn3c(=O)cc(N4CCOCC4)nc23)cccc1C(F)(F)F` [GSK2289044], the “%Inh” value in experiment [1] is given as 4%; in experiment [2], 0%; in [3], 0%; in experiment [4], 0%; in experiment [5], 0%; in [6], 3%. The “%Inh” value turned out to be 10% in experiment [7], 0% in experiment [8], 16% in experiment [9] and 0% in [10].
Consider `COc1cc2ncnc(Nc3ccc4nc(-c5ccccc5)[nH]c4c3)c2cc1OC.Cl` [GW282450], for which the “%Inh” value in [1] is given as 20%; in [2], 0%; in [3] it was 0%; in experiment [4], 0%; in [5], 0%; in [6], 1%. In addition, the “%Inh” value in [7] is on record as 7%; in experiment [8], 0%; in experiment [9], 1%; in [10], 0%.
Take `COc1ccc(Nc2nccc(NCCNC(=O)Nc3ccccc3F)n2)cc1` [GSK1379901]: the “%Inh” value stood at 0% in [1]; 0% in experiment [2]; 0% in experiment [3]; 0% in experiment [4]; 1% in experiment [5]; 4% in experiment [6]. Besides, the “%Inh” value was found to be 9% in [7], 0% in [8], 3% in experiment [9] and 0% in experiment [10].
In the case of `Clc1cc(Cl)cc(Nc2ccnc(Nc3cc(Cl)cc(Cl)c3)n2)c1` [GSK175726], the “%Inh” value in [1] came to 11%; in [2] it was 0%; in experiment [3], 5%; in [4] it was 0%; in [5], 13%; in experiment [6] it was 11%. For the same compound, the “%Inh” value in experiment [7] came to 32%; in [8], 0%; in experiment [9], 0%; in experiment [10], 0%.
In the case of `COc1ccccc1CNC(=O)c1cc(C(=O)c2ccccc2C)c[nH]1` [GSK364507], the “%Inh” value in [1] worked out at 0%; in experiment [2], 9%; in experiment [3], 0%; in experiment [4], 5%; in experiment [5], 0%; in experiment [6], 10%. Besides, the “%Inh” value in [7] worked out at 16%; in experiment [8], 0%; in experiment [9] it was 0%; in [10] it was 0%.
As to `O=C(Nc1n[nH]c2cc(-c3cccc(F)c3F)ccc12)C1CC1` [SB-733894], the “%Inh” value amounted to 0% in [1]; 0% in experiment [2]; 17% in experiment [3]; 89% in [4]; 5% in [5]; 37% in experiment [6]. Moreover, the “%Inh” value in [7] came out at 95%; in experiment [8] it was 48%; in [9], 0%; in experiment [10] it was 3%.
As for `CS(=O)(=O)c1ccc(-c2nc3n(c2-c2ccncc2)CCC3)cc1` [SKF-105942], the “%Inh” value in [1] was 9%; in [2], 0%; in experiment [3] it was 0%; in [4], 0%; in experiment [5], 100%; in experiment [6], 28%. Further, the “%Inh” value in experiment [7] turned out to be 17%; in [8], 0%; in [9], 4%; in experiment [10] it was 0%.
As for `COc1ccc(CNC(=O)NC2CCN(c3ccnc(Nc4cc(OC)c(OC)c(OC)c4)n3)C2)cc1` (centres unmarked) [GSK1379748], the “%Inh” value is 36% in [1]; 0% in [2]; 0% in experiment [3]; 51% in experiment [4]; 0% in experiment [5]; 15% in experiment [6]. Besides, the “%Inh” value in experiment [7] is 20%; in experiment [8], 0%; in experiment [9], 0%; in experiment [10], 0%.
In the case of `Cc1nnc(-c2ccc3occ(-c4ccc(S(C)=O)cc4)c3c2)[nH]1` (centres unmarked), the “%Inh” value in [1], in experiment [2], in experiment [3], in [4], in [5] and in experiment [6] was 0% throughout. The “%Inh” value in experiment [7] was 0%; in experiment [8], 0%; in experiment [9], 12%; in experiment [10] it was 0%.
Turning to `O=S(=O)(c1ccc(-c2ccnc3[nH]ccc23)cc1)N1CCCC1` [GSK846226], the “%Inh” value in experiment [1] was determined as 0%; in experiment [2] it was 0%; in [3], 2%; in experiment [4], 0%; in [5], 0%; in experiment [6], 7%. Besides, the “%Inh” value in experiment [7] is listed as 5%; in experiment [8], 0%; in [9], 4%; in [10], 0%.
`COc1ccc(Nc2nccc(-c3cccc(NC(=O)c4cc5cc(F)ccc5[nH]4)c3)n2)cc1` [GSK1229782]: the “%Inh” value turned out to be 48% in experiment [1]; 1% in experiment [2]; 4% in [3]; 56% in [4]; 0% in experiment [5]; 12% in experiment [6]. For the same compound, the “%Inh” value in experiment [7] was 30%; in experiment [8], 0%; in experiment [9], 0%; in experiment [10] it was 0%.
For `Cc1ccc(C(=O)Nc2ccc(Nc3ccnc4cc(-c5ccccn5)ccc34)cc2O)cc1.Cl` [GW440146], the “%Inh” value amounted to 32% in experiment [1]; 0% in experiment [2]; 0% in experiment [3]; 23% in [4]; 0% in experiment [5]; 0% in [6]. For the same compound, the “%Inh” value is given as 18% in experiment [7], 0% in experiment [8], 2% in [9] and 0% in [10].
On to `O=C(Nc1n[nH]c2nc(-c3nccs3)c(Br)cc12)C1CC1` [SB-742251], for which the “%Inh” value in [1] was 44%; in [2], 0%; in [3], 12%; in [4], 25%; in experiment [5], 0%; in experiment [6], 24%. The “%Inh” value in [7] is recorded as 92.3%; in experiment [8], 0%; in experiment [9], 0%; in experiment [10], 0%.
Turning to `CN1C(=O)C(Nc2ccc(Cl)c(C(=O)O)c2)=C(c2ccc(Cl)cc2)C1=O` [SB-404290], the “%Inh” value in [1] is recorded as 47%; in [2] it was 0%; in experiment [3], 0%; in experiment [4], 0%; in experiment [5] it was 0%; in experiment [6], 1%. Further, the “%Inh” value came out at 13% in experiment [7], 0% in experiment [8], 16% in experiment [9] and 0% in experiment [10].
`Cc1cccc(-c2nc(-c3ccc(S(C)(=O)=O)cc3)sc2-c2ccnc(NCCc3ccccc3)c2)c1`: the “%Inh” value in [1] is given as 0%; in experiment [2], 9%; in experiment [3] it was 2%; in [4], 15%; in experiment [5], 1%; in experiment [6], 14%. Moreover, the “%Inh” value in experiment [7] was determined as 13%; in experiment [8], 10%; in experiment [9], 23%; in experiment [10] it was 0%.
